Among the data in PubChem BioAssay (NCI) are growth values, retold here.

Structures are written as SMILES. The panel holds about 83,000 compounds, 20% with a hit somewhere; the sample as a whole holds those more often.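 Step 1: grow cells in 96-well plates. Step 2: add test compound at a single concentration. Step 3: incubate 48 h. Step 4: record percent growth.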 Unmarked numbers belong to inactive results. Activity calls are given as the source filed them. Rule for the calls: active = growth percent below 10; inactive = the rest.

What all share (assay): NCI-60 one-dose screen, 48 h (100 = growth as untreated, 0 = no growth, -100 = all killed)
What all share (details): 10 µM unless noted

Assay [1] has as its system NCI-H23 lung.
Assay [2] relates to NCI-H226 lung.
Assay [3] relates to NCI-H322M lung.
Assay [4] has as its system HOP-62 NSCLC.
Assay [5] deals with NCI-H460 lung.
Assay [6] deals with HOP-92 NSCLC.
Assay [7] has as its system NCI-H522 lung.
In assay [8] the test system is A549/ATCC NSCLC.
Assay [9] deals with 786-0 renal.
The test system of assay [10] is COLO 205 colon.

Regarding `CC(=O)c1cc(C(=O)c2ccc3c(c2)Sc2ccccc2N3)n2ccccc12`, the growth in [1] was 24.1%; in assay [2] it was 32.5%; in assay [3], 24.5%; in assay [4] it was 21.8%; in assay [5], 2.97% (active); in assay [6] it was 46.1%. In addition, the growth in [7] is -28.9% (active); in [8], 10.8%; in assay [9], 22.5%; in assay [10] it was -55.4% (active).

`O=S(=O)(Nc1ccc(NS(=O)(=O)c2ccccc2)c(Cl)c1)c1ccccc1`: the growth in assay [1] was 103%; in assay [2], 102%; in [3] it was 115%; in [4], 110%; in [5], 102%; in assay [6] it was 95.3%. The growth in [7] was 77.7%; in [8] it was 101%; in [9], 103%; in assay [10] it was 114%.

As to `CSc1nc(NCCN2CCOCC2)c(C#N)c(-c2cccc([N+](=O)[O-])c2)n1`, the growth was 97.1% in [1]; 106% in [2]; 92.9% in [3]; 89.4% in assay [4]; 100% in assay [5]; 101% in [6]. For the same compound, the growth in assay [7] is 85.7%; in assay [8] it was 99.5%; in [9] it was 101%; in [10] it was 111%.

Take `Cc1cc(N2CCN(C)CC2)nc(NC2CCCC(Nc3ccnc4cc(Cl)ccc34)C2)n1` (stereo not given): the growth in [1] was 35.9%; in assay [2], 5.72% (active); in [3] it was -6.32% (active); in [4], -31.2% (active); in assay [5] it was -26.6% (active); in [6], -69.9% (active). Besides, the growth in [7] is -46.4% (active); in [8], 3% (active); in assay [9], -60.5% (active); in [10], -76.1% (active).

With `CCOC(=O)c1c(C)oc2ncnc(N3CCN(C(=O)COc4ccc(SC)cc4)CC3)c12`, the growth in assay [1] was 93.9%; in assay [2] it was 83.3%; in assay [3], 99.3%; in assay [4], 86.4%; in assay [5], 98.7%; in [6], 78.9%. Moreover, the growth in assay [7] was 74.9%; in assay [8], 90.2%; in assay [9], 95.8%; in [10], 98%.

For `N=C(N)c1ccc(-c2ccc(-c3ccc4ccccc4c3)s2)s1`, the growth in [1] was 5.5% (active); in [2], 92.8%; in assay [3] it was 26.5%; in [4] it was 86.8%; in [5], -70.4% (active); in [6], 28.8%. Further, the growth in assay [7] was 15.3%; in [8], -36.3% (active); in assay [9] it was -39.1% (active); in [10], -40.8% (active).

With `CC1=C[C@H]2c3c(c(O)c(O)c4oc5cc(O)ccc5c(=O)c34)[C@H](c3cc(O)c(O)c4oc5cc(O)ccc5c(=O)c34)[C@H]2C(C)(C)C1`, the growth in assay [1] is 15.8%; in assay [2] it was 26.3%; in assay [3], 63.6%; in assay [4] it was 39.8%; in assay [5], 0.208% (active); in assay [6], -9.21% (active). The growth in assay [7] is 13.7%; in assay [8], 13.1%; in assay [9] it was 47.9%; in [10] it was 46.6%.

Take `CCOC(=O)c1sc2nc(-c3cccc(OC)c3)nc(N3CCOCC3)c2c1C`: the growth is 93.5% in [1]; 79.5% in assay [2]; 94.4% in [3]; 110% in assay [4]; 101% in assay [5]; 80.3% in [6]. The growth in [7] was 85.8%; in assay [8], 84%; in [9], 92.8%; in assay [10], 108%.

Regarding `Nc1n[nH]c2ccc([C@@H]3Nc4ccc5cn[nH]c5c4[C@H]4C5CCC(C5)[C@@H]34)cc12` (stereo not given in full), the growth in assay [1] was 43.5%; in assay [2], 37.9%; in assay [3], 47.2%; in [4] it was 48.3%; in assay [5], 1.13% (active); in assay [6] it was 104%. For the same compound, the growth in assay [7] was 27.1%; in assay [8], 24.4%; in assay [9], 38.4%; in assay [10], -9.43% (active).

Turning to `COc1cc2nc(N3CCCC3)nc(NCc3ccccc3)c2cc1OC`, the growth is 82.3% in assay [1]; 90% in assay [2]; 79.7% in assay [3]; 86.8% in assay [4]; 79.2% in assay [5]; 61.4% in assay [6]. Further, the growth in [7] is 73.1%; in [8], 76%; in [9], 78.6%; in assay [10], -20.7% (active).

Consider `O=C(Cc1ccccc1Nc1c(Cl)cccc1Cl)NN1C(=O)/C(=C/c2ccc(Br)cc2)SC1=S`, for which the growth was 97.5% in assay [1]; 95.6% in assay [2]; 98.7% in assay [3]; 104% in assay [4]; 104% in assay [5]; 103% in [6]. The growth in assay [7] was 93.9%; in [8] it was 99.5%; in assay [9] it was 98.9%; in assay [10], 105%.

In the case of `Cn1cc(C(=O)c2nc(-c3c[nH]c4ccc(F)cc34)no2)c2cc(F)ccc21`, the growth was 88% in assay [1]; 69.5% in assay [2]; 93.6% in assay [3]; 91.2% in [4]; 96.4% in assay [5]; 85.5% in assay [6]. The growth in assay [7] is 80.1%; in assay [8], 104%; in assay [9] it was 103%; in assay [10] it was 94.5%.

Take `Cc1cc2c3ccccc3ccc2[n+]2ccccc12`: the growth in assay [1] was 46.4%; in [2], 43.4%; in [3] it was 47.2%; in [4], 9.19% (active); in assay [5] it was 63.1%; in assay [6], 71.5%. Besides, the growth was -10.1% (active) in assay [7], -16.9% (active) in [8], 24% in assay [9] and 54.1% in assay [10].
